# Assay results from the supplement of paper PMC8728848.
# The entries come from a sample that favours the strongest signals as a whole.
# B1: MIC4-A5 (Toxoplasma gondii), Q9XZH7 (protein)
# chain: SPDFHDEVECVHTGNIGSKAQTIGEVKRASSLSECRARCQAEKECSHYTYNVKSGLCYPKRGKPQFYKYLGDMTGSRTCDTS
# B2: MIC1 (Neospora caninum), Q8WRS0 (protein)
# chain: AGAKTYGEASQPSASARSLQGALDTWCQEVFKKLCDDGYSKMCIPANQVVARQGLGRKDQQKLVWRCYDSAAFLAEGDENNVLSCVDDCGVSIPCPGGVDRDNSTHATRHDELSQLIKEGVVRYCSGFQAAANSYCNKRYPGTVARKSKGFGHKEPVKWRCYKPESLLFSVFSECVSNCGTTWSCPGGRLGTATNLDKKHFTDESGILQALTSVPKACPVGLVCLPRDQNPPACLDDNGNVPE
# B3: MIC13 (Toxoplasma gondii), A0A125YWL1 (protein)
# chain: IQLRQHRNGLGVEQSFVSEETDIVGGRISSLQAELDSYCHNRYKQLCDGGNKKFCDKTGVARYGTGIQSQQTAEWRCYFAEVLKPSGRKVQCVDDCGNYFPCLGVVDPNDTFHATAHNQILNFIKDGVEKHCSPFQMAGNNYCQGVLADTVARKDTGTASQKAKAWRCYKKDSLTYEARSICVDNCGGEIECPGGRSETSGELLSQHYTREKELQKVIESQSAPCHDACVATPINPPICADTESLLQSTKRSRAQRFIDDACQKLFNCHCKKDKKFCTTVVARKDRGRAGSQNDAEWRCYSLEELDFQKTNPSCIDECGNELPCQGAVPEESTHHITWTKLPSKIDEATQKFCTERQRAANDYCASEFADSLARYGPGAGDQTSQFRCIKKAAMRADAEGQCADSCKGTETCGGGRSRLDGPLSVDDVLNAHEGISEAMKSASTEC
# How the values were obtained:
# Assay in all cases: glycan array binding signal (z-score within array); higher = stronger binding
# Conditions in all cases: glycan notation: IUPAC condensed, linker removed
# [1] = target: Gal(b1-3)GalNAc(b1-4)Gal3S(b1-4)Glc
# Outline: (§1)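 Glycan array binding is given as a within-array Z-score, which can be read as non-binding when negative. The arrays, 3228 of them, came from the Consortium for Functional Glycomics database and were retained only where the protein sequence was available. Z-scores were averaged across arrays of the same protein sequence at different concentrations or buffers and across linkers.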
# [2] = target: Gal(b1-3)GalNAc(b1-4)[Neu5Ac(a2-3)]Gal(b1-4)Glc
# Outline: as §1
# [3] = target: Gal(b1-3)GalNAc(b1-4)[Neu5Gc(a2-3)]Gal(b1-4)Glc
# Outline: as §1
# [4] = target: Gal(b1-3)[Neu5Ac(a2-6)]GalNAc(b1-4)Gal(b1-4)Glc
# Outline: as §1
# [5] = target: Gal(b1-4)GlcNAc(b1-2)[Gal(b1-4)GlcNAc(b1-4)]Man(a1-3)[Gal(b1-4)GlcNAc(b1-2)Man(a1-6)]Man(b1-4)GlcNAc(b1-4)GlcNAc
# Outline: as §1
# Gal(b1-4)GlcNAc(b1-3)Fuc = target: Gal(b1-4)GlcNAc(b1-3)Fuc
# Outline: as §1
# Glc(a1-3)Glc = target: Glc(a1-3)Glc
# Outline: as §1
# [6] = target: Glc(a1-3)Glc(a1-3)Man(a1-2)Man(a1-2)Man(a1-3)[Man(a1-3)[Man(a1-6)]Man(a1-6)]Man(b1-4)GlcNAc
# Outline: as §1
# [7] = target: Glc(a1-6)Glc(a1-6)Glc(a1-6)Glc(a1-6)Glc
# Outline: as §1
# [8] = target: Glc(a1-6)Glc(a1-6)Glc(a1-6)Glc(a1-6)Glc(a1-6)Glc(a1-6)Glc(a1-6)Glc(a1-6)Glc
# Outline: as §1
# Glc(b1-2)Glc = target: Glc(b1-2)Glc
# Outline: as §1
# [9] = target: Glc(b1-3)Glc(b1-3)Glc(b1-3)Glc(b1-3)Glc(b1-3)Glc(b1-3)Glc(b1-3)Glc(b1-3)Glc(b1-3)Glc(b1-3)Glc
# Outline: as §1
# [10] = target: Glc(b1-4)Glc(b1-4)Glc(b1-4)Glc(b1-4)Glc(b1-4)Glc(b1-4)Glc
# Outline: as §1
# [11] = target: Glc(b1-4)Glc(b1-4)Glc(b1-4)Glc(b1-4)Glc(b1-4)Glc(b1-4)Glc(b1-4)Glc(b1-4)Glc
# Outline: as §1
# [12] = target: Glc(b1-6)Glc(b1-6)Glc(b1-6)Glc
# Outline: as §1
# [13] = target: GlcA(b1-3)GlcNAc(b1-4)GlcA(b1-3)GlcNAc(b1-4)GlcA(b1-3)GlcNAc(b1-4)GlcA(b1-3)GlcNAc(b1-4)GlcA(b1-3)GlcNAc(b1-4)GlcA(b1-3)GlcNAc(b1-4)GlcA(b1-3)GlcNAc
# Outline: as §1
# GlcNAc(a1-4)Gal = target: GlcNAc(a1-4)Gal
# Outline: as §1
# GlcNAc(b1-2)Man = target: GlcNAc(b1-2)Man
# Outline: as §1
# GlcNAc(b1-4)GlcNAc = target: GlcNAc(b1-4)GlcNAc
# Outline: as §1
# [14] = target: Man(a1-2)Man(a1-2)Man(a1-3)[Man(a1-2)Man(a1-3)[Man(a1-2)Man(a1-6)]Man(a1-6)]Man(b1-4)GlcNAc(b1-4)GlcNAc
# Outline: as §1
# Man(a1-3)[Man(a1-6)]Man = target: Man(a1-3)[Man(a1-6)]Man
# Outline: as §1
# Neu5Ac(a2-3)Gal = target: Neu5Ac(a2-3)Gal
# Outline: as §1
# [15] = target: Neu5Ac(a2-3)Gal(b1-3)GalNAc(b1-4)[Neu5Ac(a2-3)]Gal(b1-4)Glc
# Outline: as §1
# [16] = target: Neu5Ac(a2-3)Gal(b1-4)[Fuc(a1-3)]GlcNAc(b1-3)Gal
# Outline: as §1
# [17] = target: Neu5Ac(a2-3)[GalNAc(b1-4)]Gal(b1-3)GalNAc(b1-4)[Neu5Ac(a2-3)]Gal(b1-4)Glc
# Outline: as §1
# [18] = target: Neu5Ac(a2-3)[GalNAc(b1-4)]Gal(b1-4)Glc
# Outline: as §1
# [19] = target: Neu5Ac(a2-8)Neu5Ac(a2-3)[Gal(b1-3)GalNAc(b1-4)]Gal(b1-4)Glc
# Outline: as §1
# Neu5Ac(b2-3)Gal(b1-4)Glc = target: Neu5Ac(b2-3)Gal(b1-4)Glc
# Outline: as §1
# Rha(a1-6)Glc = target: Rha(a1-6)Glc
# Outline: as §1
# [20] = target: Gal(b1-3)GlcNAc(b1-3)Gal(b1-4)Glc
# Outline: as §1
# Neu(a2-3)Gal(b1-4)Glc = target: Neu(a2-3)Gal(b1-4)Glc
# Outline: as §1
# [21] = target: Neu(a2-3)Gal6S(b1-4)[Fuc(a1-3)]GlcN(b1-3)Gal(b1-4)Glc
# Outline: as §1
# [22] = target: Neu5Ac(a2-3)Gal(b1-4)[Fuc(a1-3)]GlcNAc(b1-3)Gal(b1-4)Glc
# Outline: as §1
# [23] = target: Neu5Ac(a2-3)Gal(b1-4)[Fuc(a1-3)]GlcNAc6S(b1-3)Gal(b1-4)Glc
# Outline: as §1
# [24] = target: Neu5Ac(a2-3)Gal6S(b1-4)[Fuc(a1-3)]GlcNAc(b1-3)Gal(b1-4)Glc
# Outline: as §1
# [25] = target: Neu5Ac(a2-3)Gal6S(b1-4)[Fuc(a1-3)]GlcNAc6S(b1-3)Gal(b1-4)Glc
# Outline: as §1
# [26] = target: Neu5Ac(a2-8)Neu5Ac(a2-8)Neu5Ac(a2-8)Neu5Ac(a2-8)Neu5Ac(a2-8)Neu5Ac(a2-8)Neu5Ac
# Outline: as §1
# [27] = target: Neu5Ac(a2-8)Neu5Ac(a2-8)Neu5Ac(a2-8)Neu5Ac(a2-8)Neu5Ac(a2-8)Neu5Ac(a2-8)Neu5Ac(a2-8)Neu5Ac(a2-8)Neu5Ac
# Outline: as §1
# [28] = target: Neu5Ac(a2-8)Neu5Ac(a2-8)Neu5Ac(a2-8)Neu5Ac(a2-8)Neu5Ac(a2-8)Neu5Ac(a2-8)Neu5Ac(a2-8)Neu5Ac(a2-8)Neu5Ac(a2-8)Neu5Ac(a2-8)Neu5Ac
# Outline: as §1
# [29] = target: Neu5Ac9Ac(a2-6)Gal(b1-4)GlcNAc
# Outline: as §1
# Neu(a2-6)Gal(b1-4)Glc = target: Neu(a2-6)Gal(b1-4)Glc
# Outline: as §1
# [30] = target: Neu5Ac(a2-3)Gal(b1-3)GalNAc(b1-4)Gal(b1-4)Glc
# Outline: as §1
# [31] = target: Neu5Ac(a2-3)Gal(b1-3)GlcNAc(b1-3)[Fuc(a1-3)[Gal(b1-4)]GlcNAc(b1-6)]Gal(b1-4)Glc
# Outline: as §1
# [32] = target: Neu5Ac(a2-6)Gal(b1-4)GlcNAc(b1-3)[Neu5Ac(a2-6)Gal(b1-4)GlcNAc(b1-6)]Gal(b1-4)Glc
# Outline: as §1
# [33] = target: Neu5Ac(a2-9)Neu5Ac(a2-3)Gal(b1-4)Glc
# Outline: as §1
# Neu5Gc(a2-3)Gal(b1-4)Glc = target: Neu5Gc(a2-3)Gal(b1-4)Glc
# Outline: as §1
binder,measurement,setting,value
B1,glycan array binding signal (z-score),[1],5.56
same,glycan array binding signal (z-score),[2],5.3
same,glycan array binding signal (z-score),[3],4.89
same,glycan array binding signal (z-score),[4],6.12
same,glycan array binding signal (z-score),[5],3.22
same,glycan array binding signal (z-score),Gal(b1-4)GlcNAc(b1-3)Fuc,-0.248
same,glycan array binding signal (z-score),Glc(a1-3)Glc,-0.306
same,glycan array binding signal (z-score),[6],-0.323
same,glycan array binding signal (z-score),[7],-0.323
same,glycan array binding signal (z-score),[8],-0.323
same,glycan array binding signal (z-score),Glc(b1-2)Glc,-0.32
same,glycan array binding signal (z-score),[9],-0.323
same,glycan array binding signal (z-score),[10],-0.323
same,glycan array binding signal (z-score),[11],-0.323
same,glycan array binding signal (z-score),[12],-0.323
same,glycan array binding signal (z-score),[13],-0.323
same,glycan array binding signal (z-score),GlcNAc(a1-4)Gal,-0.323
same,glycan array binding signal (z-score),GlcNAc(b1-2)Man,-0.323
same,glycan array binding signal (z-score),GlcNAc(b1-4)GlcNAc,-0.323
same,glycan array binding signal (z-score),[14],-0.323
same,glycan array binding signal (z-score),Man(a1-3)[Man(a1-6)]Man,-0.323
same,glycan array binding signal (z-score),Neu5Ac(a2-3)Gal,-0.323
same,glycan array binding signal (z-score),[15],-0.191
same,glycan array binding signal (z-score),[16],-0.323
same,glycan array binding signal (z-score),[17],-0.323
same,glycan array binding signal (z-score),[18],-0.311
same,glycan array binding signal (z-score),[19],6.1
same,glycan array binding signal (z-score),Neu5Ac(b2-3)Gal(b1-4)Glc,-0.32
same,glycan array binding signal (z-score),Rha(a1-6)Glc,-0.322
B2,glycan array binding signal (z-score),[2],-0.344
same,glycan array binding signal (z-score),[20],-0.441
same,glycan array binding signal (z-score),Neu(a2-3)Gal(b1-4)Glc,-0.422
same,glycan array binding signal (z-score),[21],-0.441
same,glycan array binding signal (z-score),[22],-0.359
same,glycan array binding signal (z-score),[23],0.848
same,glycan array binding signal (z-score),[24],6.08
same,glycan array binding signal (z-score),[25],4.92
same,glycan array binding signal (z-score),[26],0.538
same,glycan array binding signal (z-score),[27],-0.166
same,glycan array binding signal (z-score),[28],-0.291
same,glycan array binding signal (z-score),[29],-0.428
B3,glycan array binding signal (z-score),[3],-0.151
same,glycan array binding signal (z-score),Neu(a2-3)Gal(b1-4)Glc,-0.234
same,glycan array binding signal (z-score),Neu(a2-6)Gal(b1-4)Glc,-0.287
same,glycan array binding signal (z-score),[30],-0.287
same,glycan array binding signal (z-score),[31],-0.243
same,glycan array binding signal (z-score),[23],0.435
same,glycan array binding signal (z-score),[25],2.31
same,glycan array binding signal (z-score),[32],-0.287
same,glycan array binding signal (z-score),[33],8.12
same,glycan array binding signal (z-score),Neu5Gc(a2-3)Gal(b1-4)Glc,-0.038
